# Assay results reported in PubChem BioAssay AID1159580 (chemical genetic matrix, 2015).
# Several values for one entry are separate records, joined by “and”; a condition that tells them apart may be missing. Equal entries are not always repeated. Out of some 5,500 compounds screened, about 2,000 (36%) were called active. Another 18% or so got no clear call; they are omitted. The list shows a part of the results. Values without a mark were called inactive. No stated cut-off is given here; in the data, active means normalized growth mostly below about 0.91 (no sharp cut-off); inconclusive means no clear call, values can overlap the other calls; inactive means mostly above about 0.92.
# Test: chemical genetic growth profiling, strain panel (AID 1159580);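 further: tested at 20 µM; growth read once vehicle control cultures reached saturation at 30 °C; 1 = growth at the plate median or of vehicle wells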
# Settings: S. cerevisiae deletion strains, growth OD
compound,measurement,setting,value
COc1ccc(C(=O)CC(=O)c2ccc(C(C)(C)C)cc2)cc1,normalized growth,"locus YAL013W, strain DEP1, stronger effect = lower value",0.998
same,normalized growth,"locus YAL021C, strain ccr4, stronger effect = lower value",0.999
same,normalized growth,"locus YAL026C, strain drs2, stronger effect = lower value",0.996
same,normalized growth,"locus YAL030W, strain snc1, stronger effect = lower value",0.993
same,normalized growth,"locus YBL061C, strain skt5, stronger effect = lower value",0.99
same,normalized growth,"locus YBR009C, strain hhf1, stronger effect = lower value",0.976
same,normalized growth,"locus YBR021W, strain FUR4, stronger effect = lower value",0.979
same,normalized growth,"locus YBR023C, strain chs3, stronger effect = lower value",0.987
same,normalized growth,"locus YBR171W, strain sec66, stronger effect = lower value",1.03
same,normalized growth,"locus YBR229C, strain ROT2, stronger effect = lower value",0.997
same,normalized growth,"locus YBR231C, strain swc5, stronger effect = lower value",0.997
same,normalized growth,"locus YBR279W, strain paf1, stronger effect = lower value",0.991
same,normalized growth,"locus YCL011C, strain gbp2, stronger effect = lower value",0.995
same,normalized growth,"locus YCL016C, strain dcc1, stronger effect = lower value",0.984
same,normalized growth,"locus YCL029C, strain bik1, stronger effect = lower value",1.01
same,normalized growth,"locus YCL069W, strain vba3, stronger effect = lower value",0.993
same,normalized growth,"locus YCR088W, strain abp1, stronger effect = lower value",0.99
same,normalized growth,"locus YDL005C, strain med2, stronger effect = lower value",0.983
same,normalized growth,"locus YDL035C, strain GPR1, stronger effect = lower value",0.954
same,normalized growth,"locus YDL040C, strain nat1, stronger effect = lower value",0.98
same,normalized growth,"locus YDL074C, strain BRE1, stronger effect = lower value",0.933
same,normalized growth,"locus YDL101C, strain DUN1, stronger effect = lower value",0.99
same,normalized growth,"locus YDL134C, strain PPH21, stronger effect = lower value",1.01
same,normalized growth,"locus YDL185W, strain tfp1, stronger effect = lower value",1
same,normalized growth,"locus YDL192W, strain arf1, stronger effect = lower value",1
same,normalized growth,"locus YDR001C, strain nth1, stronger effect = lower value",0.995
same,normalized growth,"locus YDR069C, strain doa4, stronger effect = lower value",0.989
same,normalized growth,"locus YDR101C, strain arx1, stronger effect = lower value",1
same,normalized growth,"locus YDR137W, strain rgp1, stronger effect = lower value",0.918
same,normalized growth,"locus YDR150W, strain NUM1, stronger effect = lower value",0.999
same,normalized growth,"locus YDR159W, strain sac3, stronger effect = lower value",1.01
same,normalized growth,"locus YDR162C, strain NBP2, stronger effect = lower value",0.851
same,normalized growth,"locus YDR195W, strain ref2",1.01
same,normalized growth,"locus YDR297W, strain sur2, stronger effect = lower value",1
same,normalized growth,"locus YDR318W, strain mcm21, stronger effect = lower value",0.994
same,normalized growth,"locus YDR334W, strain swr1, stronger effect = lower value",1.02
same,normalized growth,"locus YDR335W, strain msn5, stronger effect = lower value",1
same,normalized growth,"locus YDR388W, stronger effect = lower value",1.01
same,normalized growth,"locus YDR392W, strain spt3, stronger effect = lower value",1.02
same,normalized growth,"locus YDR502C, strain sam2, stronger effect = lower value",1.01
same,normalized growth,"locus YEL003W, strain gim4, stronger effect = lower value",0.992
same,normalized growth,"locus YEL037C, strain rad23, stronger effect = lower value",0.992
same,normalized growth,"locus YEL061C, strain CIN8 (second series), stronger effect = lower value",0.976
same,normalized growth,"locus YEL061C, strain CIN8, stronger effect = lower value",0.96
same,normalized growth,"locus YER015W, strain faa2, stronger effect = lower value",0.997
same,normalized growth,"locus YER016W, strain bim1, stronger effect = lower value",0.983
same,normalized growth,"locus YER110C, stronger effect = lower value",1.01
same,normalized growth,"locus YER111C, strain swi4, stronger effect = lower value",0.995
same,normalized growth,"locus YER155C, strain BEM2 (second series), stronger effect = lower value",1.01
same,normalized growth,"locus YER155C, strain BEM2, stronger effect = lower value",0.94
same,normalized growth,"locus YER167W, strain BCK2, stronger effect = lower value",0.987
same,normalized growth,"locus YFR010W, strain ubp6, stronger effect = lower value",1
same,normalized growth,"locus YGL078C, strain dbp3, stronger effect = lower value",0.996
same,normalized growth,"locus YGL086W, strain mad1, stronger effect = lower value",0.991
same,normalized growth,"locus YGL167C, strain pmr1, stronger effect = lower value",0.982
same,normalized growth,"locus YGL173C, strain kem1, stronger effect = lower value",0.989
same,normalized growth,"locus YGL227W, strain vid30, stronger effect = lower value",0.982
same,normalized growth,"locus YGL240W, strain doc1, stronger effect = lower value",0.986
same,normalized growth,"locus YGL248W, strain PDE1, stronger effect = lower value",0.986
same,normalized growth,"locus YGL253W, strain hxk2, stronger effect = lower value",0.99
same,normalized growth,"locus YGR078C, strain PAC10, stronger effect = lower value",0.931
same,normalized growth,"locus YGR135W, strain pre9, stronger effect = lower value",0.997
same,normalized growth,"locus YGR229C, strain SMI1, stronger effect = lower value",0.83
same,normalized growth,"locus YGR252W, strain gcn5, stronger effect = lower value",1.02
same,normalized growth,"locus YHR013C, strain ard1, stronger effect = lower value",0.945
same,normalized growth,"locus YHR027C, strain rpn1, stronger effect = lower value",0.992
same,normalized growth,"locus YHR030C, strain SLT2, stronger effect = lower value",0.929 and 0.981
same,normalized growth,"locus YHR079C, strain IRE1 (second series), stronger effect = lower value",1
same,normalized growth,"locus YHR079C, strain IRE1, stronger effect = lower value",0.984
same,normalized growth,"locus YHR094C, strain hxt1, stronger effect = lower value",1
same,normalized growth,"locus YHR129C, strain ARP1, stronger effect = lower value",1
same,normalized growth,"locus YHR142W, strain chs7, stronger effect = lower value",0.956
same,normalized growth,"locus YHR200W, strain rpn10, stronger effect = lower value",1
same,normalized growth,"locus YIL066C, strain RNR3, stronger effect = lower value",0.992
same,normalized growth,"locus YIL073C, strain SPO22, stronger effect = lower value",0.872
same,normalized growth,"locus YIL125W, strain kgd1, stronger effect = lower value",0.993
same,normalized growth,"locus YIR030C, strain dcg1, stronger effect = lower value",0.998
same,normalized growth,"locus YJL092W, strain hpr5, stronger effect = lower value",0.993
same,normalized growth,"locus YJL095W, strain BCK1 (second series), stronger effect = lower value",0.967
same,normalized growth,"locus YJL095W, strain BCK1, stronger effect = lower value",0.958 and 0.995
same,normalized growth,"locus YJL115W, strain asf1, stronger effect = lower value",1.01
same,normalized growth,"locus YJL129C, strain trk1, stronger effect = lower value",0.918
same,normalized growth,"locus YJL134W, strain LCB3, stronger effect = lower value",1
same,normalized growth,"locus YJL154C, strain vps35, stronger effect = lower value",0.993
same,normalized growth,"locus YJL164C, strain tpk1, stronger effect = lower value",0.913 (active)
same,normalized growth,"locus YJL166W, strain qcr8, stronger effect = lower value",0.976
same,normalized growth,"locus YJL168C, strain set2, stronger effect = lower value",1
same,normalized growth,"locus YJL187C, strain SWE1 (second series), stronger effect = lower value",1.01
same,normalized growth,"locus YJL187C, strain SWE1, stronger effect = lower value",1
same,normalized growth,"locus YJR043C, strain POL32, stronger effect = lower value",1
same,normalized growth,"locus YJR066W, strain TOR1, stronger effect = lower value",0.97
